Assay results taken from PubChem BioAssay (Tox21).
Results filed as inconclusive are left out. A call without a number means that no potency is given here. Calls of active or inactive are those of the source. Calls follow the shape of the dose curve; as a rule, active = well fitted cell-killing curve with a large enough effect in the repeat runs; inconclusive = weak or mixed curves, or effect the other way; inactive = flat fitted curve, though single readings scatter.

test: qHTS RealTime-Glo MT Cell Viability Assay in HepG2 cells - 40 hour (AID 1224870); conditions: RealTime-Glo luminescence; series mostly up to 76.8 µM; also: nearly all actives have a fitted effect of over 50% in size
Source text: National Center for Advancing Translational Sciences [NCATS]
NIH Chemical Genomics Center [NCGC]
U.S. Environmental Protection Agency [EPA]
National Institutes of Environmental Health Sciences [NIEHS]
National Toxicology Program [NTP]
U.S. Food and Drug Administration [FDA]
Measure of cell viability is critical in the cell-base assay. Analysis of cell viability is necessary for the characterization of cell responses to cytotoxic drugs and environmental stress. A RealTime-Glo MT Cell Viability Assay to monitor cell viability in real time of continues cell culture during 40 hours of compound treatment was used to screen Tox21 10K library compounds in HepG2 cells. The RealTime-Glo MT Cell Viability Assay is a nonlytic, homogeneous, bioluminescent method to measure cell viability in real time using a simple, plate-based method. The assay involves adding NanoLuc luciferase and a cell-permeant prosubstrate to cells in culture. Viable cells reduce the proprietary prosubstrate to generate a substrate for NanoLuc luciferase. This substrate diffuses from cells into the surrounding culture medium, where it is rapidly used by the NanoLuc Enzyme to produce a luminescent signal. The signal correlates with the number of viable cells, making the assay well suited for cytotoxicity studies.
Tox21 Assay Protocol Summary:
The mixture of HepG2 cell suspension and reagents were dispensed at 600cells/6 ul/well in 1536-well tissue culture treated black solid bottom plates using a Multidrop dispenser. After the assay plates were incubated at a 37 C/5% CO2 incubator for 5 hours, 23 nL of compounds dissolved in DMSO, positive and negative controls was transferred to the assay plate by a pintool work station. The plates were incubated at 37 C for 40 hours. The luminescence intensity were measured at 0h, 8h, 16h, 24h, 32h and 40h time points using ViewLux plate reader during compound treatment.
Potency is read from the fitted curve at half-maximal effect.

Compound | Potency
Cc1ccco1 | inactive
CC(=O)c1ccc([N+](=O)[O-])cc1 | inactive
CCOC(C)=O | inactive
Cc1cc2c(OCC(CNC(C)(C)C)OC(=O)c3ccccc3)cccc2[nH]1 (stereo not given) | inactive
C=Cc1ccc(S(=O)(=O)O)cc1 | inactive
CCCCCCC(C)(C)C(=O)O | inactive
Oc1c(I)cc(I)c2cccnc12 | inactive
CC(C)c1nc(CN(C)C(=O)N[C@H](C(=O)N[C@@H](Cc2ccccc2)C[C@H](O)[C@H](Cc2ccccc2)NC(=O)OCc2cncs2)C(C)C)cs1 | inactive
CN1CCCC(CC2c3ccccc3Sc3ccccc32)C1 (stereo not given) | 26.8 µM (active)
CC(=O)Oc1ccc([N+](=O)[O-])cc1CCl | inactive
O=C(/C=C/c1ccc(O)c(O)c1)O[C@@H]1C[C@@](OC(=O)/C=C/c2ccc(O)c(O)c2)(C(=O)O)C[C@@H](O)[C@@H]1O | inactive
O=C(/C=C/c1ccccc1)OCCc1ccccc1 | inactive
CC1=C(Br)C(=O)C(Br)=C/C1=C(/c1ccccc1S(=O)(=O)O)c1cc(Br)c(O)c(Br)c1C | inactive
CC(=O)N/N=C/c1ccc([N+](=O)[O-])o1 | inactive
Cc1cccc(N(C)C(=S)Oc2ccc3c(c2)CCC3)c1 | inactive
Brc1cc2ccccc2c2ccccc12 | inactive
CCCCCCCCN | inactive
C[C@H]1C[C@H](O)c2ccsc2S1(=O)=O | inactive
CCCCCC#CC(=O)OC | inactive
CCOC(=O)c1ccccc1C(=C1C=C(Br)C(=O)C(Br)=C1)c1cc(Br)c(O)c(Br)c1 | inactive

Compound | Potency
c1ccc(C[n+]2cccc3ccccc32)cc1 | inactive
C=C(C)CCCC(C)CCO (stereo not given) | inactive
CN(C)CCC=C1c2ccccc2C=Cc2ccccc21 | inactive
O=C1c2ccccc2C(=O)C1c1ccc(Br)cc1 | inactive
O=C(OCC(O)CO)c1ccccc1Nc1ccnc2cc(Cl)ccc12 (stereo not given) | inactive
OC(CCN1CCCC1)(c1ccccc1)C1CCCCC1 (stereo not given) | inactive
C/C=C/C=C/C=O | inactive
O=c1[nH]c2ccc(Cl)cc2o1 | inactive
CCC(=O)C1CC(C(C)C)CC=C1C (stereo not given) | inactive
COc1ccccc1N1CCN(CCCCNC(=O)c2ccc(-c3ccc(C(C)=O)cc3)cc2)CC1 | inactive
COc1ccccc1Oc1c(NS(=O)(=O)c2ccc(C(C)(C)C)cc2)nc(-c2ncccn2)nc1OCCO | inactive
C[C@@]12CCC[C@H]1[C@@H]1CC[C@H]3C[C@@H](O)CC[C@]3(C)[C@H]1CC2 | inactive
O=C(CCCN1CC=C(n2c(=O)[nH]c3ccccc32)CC1)c1ccc(F)cc1 | inactive
CCn1cc(C(=O)O)c(=O)c2cc(F)c(N3CCNCC3)cc21 | inactive
O=C=Nc1ccc(Cl)c(Cl)c1 | inactive
Clc1ccc(Nc2nnc(Cc3ccncc3)c3ccccc23)cc1 | inactive
C=C(C)[C@@H]1CCC2=CCC[C@@H](C)[C@]2(C)C1 | inactive
CCCCCCCCCCCCCCN(CCO)CCO | 17.4 µM (active)
COc1cc(N)c(Cl)cc1C(=O)NC1CCN(CCCOc2ccc(F)cc2)CC1OC (stereo not given) | inactive
C=CC(=O)[O-].C=CC(=O)[O-].[Zn+2] | inactive
